PubChem BioAssay (Tox21)
Results filed as inconclusive are left out. Where a call stands in place of a potency, no number is given. Calls of active or inactive are those of the source. Calls come from the whole dose curve.

The compounds below were run against Thyrotropin receptor (Homo sapiens) (UniProt P16473) (assay: qHTS assay to identify small molecule antagonists of the thyroid stimulating hormone receptor (TSHR) signaling pathway (AID 1259385; note: nearly all actives have a fitted effect of over 20% in size)). Conditions: TSHR-HEK293 cAMP HTRF, TSH-stimulated antagonist mode; series mostly up to 92.4 µM.
Thyrotropin receptor (Homo sapiens), sequence (P16473 whole entry, looked up): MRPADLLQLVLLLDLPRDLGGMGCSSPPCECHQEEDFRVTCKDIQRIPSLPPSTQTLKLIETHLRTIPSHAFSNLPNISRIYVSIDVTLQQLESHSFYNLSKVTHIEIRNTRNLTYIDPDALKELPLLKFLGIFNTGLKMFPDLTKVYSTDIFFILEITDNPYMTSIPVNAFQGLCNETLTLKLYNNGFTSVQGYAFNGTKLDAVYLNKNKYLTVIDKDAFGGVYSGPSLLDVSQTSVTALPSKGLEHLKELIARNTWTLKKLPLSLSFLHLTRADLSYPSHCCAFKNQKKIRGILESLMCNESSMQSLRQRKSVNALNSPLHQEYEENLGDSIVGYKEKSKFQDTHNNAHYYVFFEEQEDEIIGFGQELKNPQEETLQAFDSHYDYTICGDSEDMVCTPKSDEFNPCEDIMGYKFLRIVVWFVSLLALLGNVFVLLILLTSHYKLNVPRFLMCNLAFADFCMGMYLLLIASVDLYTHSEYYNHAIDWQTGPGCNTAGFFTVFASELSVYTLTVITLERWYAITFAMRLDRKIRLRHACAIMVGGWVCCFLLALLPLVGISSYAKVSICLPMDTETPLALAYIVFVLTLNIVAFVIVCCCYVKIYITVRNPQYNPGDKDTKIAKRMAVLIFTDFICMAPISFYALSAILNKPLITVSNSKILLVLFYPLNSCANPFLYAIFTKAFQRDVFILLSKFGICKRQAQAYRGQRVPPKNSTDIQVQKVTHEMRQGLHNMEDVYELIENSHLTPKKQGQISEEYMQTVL
Source text: U.S. Tox21 Program National Center for Advancing Translational Sciences [NCATS] NIH Chemical Genomics Center [NCGC] U.S. Environmental Protection Agency [EPA] National Institutes of Environmental Health Sciences [NIEHS] National Toxicology Program [NTP] U.S. Food and Drug Administration [FDA] Tox21 Assay Overview: TSHR is the receptor for thyrotropin (thyroid stimulating hormone or TSH), a member of the glycoprotein hormone family. TSH is released by the anterior pituitary gland and is the main regulator of thyroid gland growth and development. Upon binding circulating thyrotropin, a G-protein signal cascade activates adenylyl cyclase and […] cAMP concentration is increased. cAMP is a key second messenger involved extensively in cellular signal transduction pathways associated with the majority of G-protein coupled receptors (GPCRs). The activation of these GPCRs by neurotransmitters, lipids, nucleotides, peptides and hormones results in the activation or the inhibition of plasma membrane-bound adenylate cyclase through heterotrimeric G-proteins. A cell-based TSHR assay can be used to screen chemical compounds that modulate TSHR either in agonist or antagonist mode.
Tox21 Assay Protocol Summary: TSHR-Hek293 cells were dispensed at 800 cells/4uL/well in 1536-well white plates using a Multidrop dispenser. After the assay plates were incubated at a 37C/5% CO2 incubator for 18 hrs, 23 nL of compounds dissolved in DMSO, positive controls or DMSO only was transferred to the assay plate by a pin tool, followed by 1 ul medium containing Ro20-1724. For the antagonist mode screening, 1 uL of TSH was added on the top of the cell/compound mixtures to achieve a final agonist concentration of 1.5 ng/mL. After 30 min of incubation at room temperature, 2.5 ul/well of cAMP-d2 and 2.5 ul/well of anti-cAMP-cryptate were added respectively into the assay plates using a Flying Reagent Dispenser. The plates were incubated at room temperature for 1 hr. The fluorescence intensity in the plates was measured using an Envision plate reader. Each test compound was measured at 15 concentrations and in triplicates.
Potency is the fitted concentration of half-maximal effect.

**Q.** `CC(=O)c1ccc2c(c1)[C@H](NC(=O)c1ccc(F)cc1)[C@@H](O)C(C)(C)O2` was tested. Which Potency did it give?
**A.** inactive

**Q.** Which Potency does the source give for `O=C(O)[C@@H]1[C@H]2C[C@H]3c4[nH]c5ccccc5c4CCN3C[C@@H]2CC[C@@H]1O` here?
**A.** inactive

**Q.** Which Potency does the source give for `Cc1ncsc1CCO` here?
**A.** inactive

**Q.** Which Potency does the source give for `OCCC1CCCCN1` (stereo not given) here?
**A.** inactive

**Q.** For `Nc1cnn([C@@H]2O[C@H](CO)[C@@H](O)[C@H]2O)c(=O)n1`, which Potency is on record?
**A.** inactive

**Q.** `COC(=O)C(C)=O` was tested. Which Potency did it give?
**A.** inactive

**Q.** For `C=CC(=O)OCCOC(=O)CCC(=O)O`, which Potency is on record?
**A.** inactive

**Q.** Which Potency does the source give for `Cc1cccc(Oc2ccccc2)c1` here?
**A.** inactive

**Q.** How did the Potency turn out when `NCc1ccccc1` was run?
**A.** inactive

**Q.** For `CC(C)c1ccc2c(C(C)C)cc(C(C)C)c(S(=O)(=O)O)c2c1`, which Potency is on record?
**A.** inactive

**Q.** With `CCN(CC)CCc1nc(-c2ccccc2)no1` as the compound, how does the Potency read?
**A.** inactive

**Q.** `CCOc1ccc2[nH]cc(C(=O)NCc3ccccc3)c(=O)c2n1` was tested. Which Potency did it give?
**A.** inactive

**Q.** For `Cc1cccc(OCCOc2cccc(C)c2)c1`, which Potency is on record?
**A.** inactive

**Q.** With `C=CC(C)(CCC=C(C)C)OC(=O)c1ccccc1` (stereo not given) as the compound, how does the Potency read?
**A.** inactive

**Q.** How did the Potency turn out when `CCCCCCCC/C=C\CCCCCCCC(N)=O` was run?
**A.** inactive

**Q.** `COCCOCCOCCOCCOC` was tested. Which Potency did it give?
**A.** inactive

**Q.** Which Potency does the source give for `C=C(C)C(=O)OC(C)C` here?
**A.** inactive

**Q.** With `CCOC(=O)CC(C)C` as the compound, how does the Potency read?
**A.** inactive

**Q.** How did the Potency turn out when `CCCCc1cc2ccccc2c(OCCN(C)C)n1` was run?
**A.** inactive

**Q.** With `CC(C)(C)c1cc(O)c(C(C)(C)C)cc1O` as the compound, how does the Potency read?
**A.** 61.1 µM (active)

**Q.** `CN(C)CCCNCCCN` was tested. Which Potency did it give?
**A.** inactive

**Q.** For `O=C(c1ccc(O)cc1)c1ccc(O)cc1`, which Potency is on record?
**A.** inactive

**Q.** How did the Potency turn out when `CN1CCC(OC(c2ccccc2)c2ccccc2)CC1` was run?
**A.** inactive

**Q.** With `CN1CCN(C2=Nc3cc(Cl)ccc3Nc3ccccc32)CC1` as the compound, how does the Potency read?
**A.** inactive

**Q.** With `O=C1CCCCCO1` as the compound, how does the Potency read?
**A.** inactive

**Q.** With `CCOC(=O)C1=NN(c2ccccc2)C(=O)C1` as the compound, how does the Potency read?
**A.** inactive

**Q.** `CCCCOC(O)CC` (stereo not given) was tested. Which Potency did it give?
**A.** inactive

**Q.** How did the Potency turn out when `C=CC[N+]1([C@H]2C[C@H]3[C@@H]4CC[C@H]5C[C@H](OC(C)=O)[C@@H](N6CCCCC6)C[C@]5(C)[C@H]4CC[C@]3(C)[C@H]2OC(=O)CC)CCCCC1` was run?
**A.** inactive

**Q.** How did the Potency turn out when `CCCCCC(CO)CCC` (stereo not given) was run?
**A.** inactive

**Q.** With `CCC(=O)OC(C)(C)C1CC=C(C)CC1` (stereo not given) as the compound, how does the Potency read?
**A.** inactive

**Q.** With `NCCCOCCOCCOCCCN` as the compound, how does the Potency read?
**A.** inactive

**Q.** Which Potency does the source give for `CC1CCc2cc(F)cc3c(=O)c(C(=O)O)cn1c23` (stereo not given) here?
**A.** inactive

**Q.** How did the Potency turn out when `O=C(CC(=O)c1ccccc1)c1ccccc1` was run?
**A.** inactive

**Q.** With `Cn1c(=O)c2c(ncn2CC(O)CO)n(C)c1=O` (stereo not given) as the compound, how does the Potency read?
**A.** inactive

**Q.** Which Potency does the source give for `Oc1ccc(O)c2c(O)cccc12` here?
**A.** inactive

**Q.** With `CCN(CC)C(C)CN1c2ccccc2Sc2ccccc21` (stereo not given) as the compound, how does the Potency read?
**A.** inactive

**Q.** With `Cn1c(NCCN(CCO)CCCc2ccc([N+](=O)[O-])cc2)cc(=O)n(C)c1=O` as the compound, how does the Potency read?
**A.** inactive

**Q.** With `CC(=O)/C(C)=C/C1C(C)=CCCC1(C)C` (stereo not given) as the compound, how does the Potency read?
**A.** inactive

**Q.** For `O=C(Cl)c1c(Cl)cccc1Cl`, which Potency is on record?
**A.** inactive

**Q.** `O=C1c2cccc(O)c2C(=O)c2c(O)cc(CO)cc21` was tested. Which Potency did it give?
**A.** inactive
